Experimental data: PubChem BioAssay (NCI)
This is part of a sample that, as a whole, favours compounds with a hit. Of some 83,000 tested, about 20% had one in any assay.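 Method: cells in 96-well plates; compound added at one concentration; 48 h incubation; percent growth measured; values under 10 scored active.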 Activity calls are given as the source filed them.

How the values were obtained:
Assay in all cases: NCI-60 one-dose screen, 48 h (100 = growth as untreated, 0 = no growth, -100 = all killed)
Details in all cases: 10 µM unless noted
[1] = tested on: HCT-15 colon
[2] = tested on: HT29 colon
[3] = tested on: SNB-75 CNS
[4] = tested on: SNB-19 CNS
[5] = tested on: U251 CNS
[6] = tested on: PC-3 prostate
[7] = tested on: SK-MEL-5 melanoma
[8] = tested on: UACC-62 melanoma
[9] = tested on: LOX IMVI melanoma
[10] = tested on: SK-MEL-28 melanoma

Measured: growth

Cc1cccc(Oc2ccc(Nc3ncnc4ccc(NC(=O)CN5CCN(C)CC5)cc34)cc2Cl)c1
active: [1] 5.82% | [2] -30.1% | [5] 9.58% | [7] -76.7% | [8] -27.4% | [9] -94.2% | [10] -84.6%
inactive: [3] 80.8% | [4] 28.4% | [6] 33.1%

N=C(N)c1ccc(-c2ccc(-c3ccccc3)s2)cc1
inactive: [3] 108% | [4] 50.1% | [6] 51.3% | [7] 95.5% | [8] 94.9% | [10] 113%
active: [1] -28.3% | [2] -5% | [5] 9.73% | [9] -70.2%

CC1(C)CC[C@]2(C(=O)N[C@H](CO)Cc3ccccc3)CC[C@]3(C)C(=CC[C@@H]4[C@@]5(C)CCCNC(C)(C)[C@@H]5CC[C@]43C)[C@@H]2C1
inactive: [1] 60.5% | [2] 10.6% | [3] 87.1% | [4] 84.8% | [5] 68.9% | [6] 25.7% | [7] 90.7% | [8] 78.5% | [9] 69.6% | [10] 106%

COc1ccc(/C=C/C(=O)c2cc(OC)c(OC)c(OC)c2)cc1OCC(=O)Nc1nc2ccc(OC(F)(F)F)cc2s1
inactive: [1] 11.7% | [2] 20.1% | [4] 12.9% | [6] 33.4% | [8] 60% | [10] 36.4%
active: [3] -33.1% | [5] -45.9% | [7] 2.06% | [9] -22.9%

Cc1c(CC(=S)N2CCOCC2)nnn1-c1cccc(C(F)(F)F)c1
inactive: [1] 104% | [2] 101% | [3] 92.3% | [4] 106% | [5] 95.4% | [6] 99% | [7] 99.8% | [8] 101% | [9] 98.2% | [10] 113%

Cn1ccc(=O)nc1
inactive: [1] 24.1% | [2] 20.6% | [3] 104% | [4] 84.6% | [5] 77.8% | [6] 69.6% | [7] 99.3% | [8] 74.8% | [9] 76.8% | [10] 109%

CCc1ccc(CCC(=O)Nc2ncc(Cc3ccccc3)s2)o1
inactive: [1] 20.2% | [4] 52.9% | [5] 27.2% | [6] 26.7% | [7] 42.8% | [8] 23% | [9] 42.4% | [10] 56.4%
active: [2] 9.07% | [3] 3.46%

O=C(CCCCCCN1CC(=O)N2[C@H](c3ccc(Br)cc3)c3[nH]c4ccccc4c3C[C@@H]2C1=O)NO
inactive: [1] 103% | [2] 53% | [3] 31.9% | [4] 57.1% | [5] 42.6% | [6] 39.1% | [7] 26% | [8] 13.8% | [9] 12.3% | [10] 33.9%

CC(=O)c1ccc(Nc2nccc(-c3ccc4ccccc4c3)n2)cc1
inactive: [1] 85.7% | [2] 91.4% | [3] 91.8% | [4] 94.9% | [5] 95.5% | [6] 91.5% | [7] 97.6% | [8] 88% | [9] 99% | [10] 107%

O=C1c2ccccc2C(=O)C1c1ccc(Br)cc1
inactive: [1] 92.7% | [2] 101% | [3] 65% | [4] 104% | [5] 95.8% | [6] 97.9% | [7] 107% | [8] 98.3% | [9] 88.9% | [10] 98%

CCN1C2CCC1/C(=C\c1ccc(F)cc1)C(=O)/C2=C/c1ccc(F)cc1
inactive: [1] 30.4% | [2] 23.7% | [3] 40.6% | [4] 51% | [5] 21.2% | [6] 38.5% | [7] 48.2% | [8] 35.7% | [9] 19.7% | [10] 72.5%

Cc1ccc(/C=C(\C#N)n2nnc3cc(F)c(F)cc32)cc1
active: [2] 5.95% | [3] -15.2% | [9] -17.6%
inactive: [1] 14.6% | [4] 31.9% | [5] 24.4% | [6] 21.3% | [7] 16.4% | [8] 34.7% | [10] 39.5%

N#C/C(=C\c1ccc([N+](=O)[O-])cc1)n1nnc2cc(F)c(F)cc21
active: [1] -7.69% | [2] 0.57% | [6] -16% | [8] -43.7% | [9] -97.6%
inactive: [3] 46.3% | [4] 69% | [5] 43.5% | [7] 81.3% | [10] 101%

CN1CCN(Cc2ccc(NC(=O)c3cncc(C#Cc4cnc(N)c5ccc(F)cc45)c3)cc2C(F)(F)F)CC1
active: [1] -86.1% | [2] -56.3% | [3] -3.01% | [5] -92.4% | [7] -21.8% | [9] -90.3%
inactive: [4] 29.4% | [6] 18.6% | [8] 20.6% | [10] 34.3%

CC1(C)CC2=C3C=C[C@@H]4[C@@]5(C)CCC(=O)C(C)(C)[C@@H]5CC[C@@]4(C)[C@]3(C)CC[C@@]2(C(=O)O)C[C@H]1O
active: [1] 6.74% | [9] 7.33%
inactive: [2] 14% | [3] 19.2% | [4] 32.1% | [5] 22.6% | [6] 40.4% | [7] 14% | [8] 20.6% | [10] 25%

C#COc1cccc(Nc2ncnc3cc(NC(=O)[C@@H](C)Cl)ccc23)c1
active: [2] 0.0167% [6.25 µM] | [3] -7.9% [6.25 µM] | [5] 4.37% [6.25 µM] | [6] 8.91% [6.25 µM]
inactive: [1] 11.6% [6.25 µM] | [4] 19.3% [6.25 µM] | [7] 14.2% [6.25 µM] | [8] 24.9% [6.25 µM] | [9] 11.4% [6.25 µM] | [10] 38% [6.25 µM]

C/C(=N\O)c1ccc(NC(=O)CSc2nnc(-c3cc(-c4ccc(S(C)(=O)=O)cc4)nc4ccccc34)n2-c2ccccc2)cc1
inactive: [1] 84.7% | [2] 102% | [3] 57% | [4] 87.6% | [5] 93.5% | [6] 68.5% | [7] 74.8% | [8] 80.6% | [9] 76.7% | [10] 102%

CCOC(=O)c1c(C)nc2c(c1N)/C(=C/c1ccc(OC)cc1)C(=O)N2Cc1ccccc1
inactive: [1] 41% | [2] 34% | [3] 73.3% | [4] 77.7% | [5] 50.7% | [6] 58.4% | [7] 61.8% | [8] 48.8% | [10] 78.5%

COc1ccc(/C=C/C(=O)c2ccc(NC(=O)CSc3nc4c([nH]3)c(=O)n(C)c(=O)n4C)cc2)cc1OC
inactive: [1] 89% | [2] 103% | [3] 82.3% | [4] 62.5% | [5] 49.6% | [6] 94.6% | [7] 92% | [8] 81.4% | [9] 78.3% | [10] 95.7%

O=C(Nc1ncccc1OCc1ccccc1)NC1CCCCCC1
inactive: [1] 80.7% | [2] 74.6% | [3] 97.7% | [4] 97.9% | [5] 96.2% | [6] 48.1% | [7] 69.1% | [8] 71.6% | [10] 93.6%
